Source: PubChem BioAssay AID1481 (The Scripps Research Institute Molecular Screening Center, 2009)
Hit rate of the full screen: of about 220,000 compounds, about 920 (0.42%) were called active. Many of the other results were omitted from the sample, so actives are more common in it than they were. A number with no mark means an inactive call. Cut-off read from the data, not from the text of the source: active = inhibition above about 15%; inactive = the rest.

These molecules were tested against Transitional endoplasmic reticulum ATPase (Homo sapiens) (UniProt P55072) (assay: p97 ATP hydrolysis blockers – biochemical, primary screen (AID 1481;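 note: 0% = DMSO vehicle and 100% = wells lacking enzyme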)). Conditions: recombinant p97 ATPase, Kinase-Glo ATP luminescence, 3 h; at 8 µM; active compounds read high.
Sequence of Transitional endoplasmic reticulum ATPase (Homo sapiens) (P55072 whole entry, looked up): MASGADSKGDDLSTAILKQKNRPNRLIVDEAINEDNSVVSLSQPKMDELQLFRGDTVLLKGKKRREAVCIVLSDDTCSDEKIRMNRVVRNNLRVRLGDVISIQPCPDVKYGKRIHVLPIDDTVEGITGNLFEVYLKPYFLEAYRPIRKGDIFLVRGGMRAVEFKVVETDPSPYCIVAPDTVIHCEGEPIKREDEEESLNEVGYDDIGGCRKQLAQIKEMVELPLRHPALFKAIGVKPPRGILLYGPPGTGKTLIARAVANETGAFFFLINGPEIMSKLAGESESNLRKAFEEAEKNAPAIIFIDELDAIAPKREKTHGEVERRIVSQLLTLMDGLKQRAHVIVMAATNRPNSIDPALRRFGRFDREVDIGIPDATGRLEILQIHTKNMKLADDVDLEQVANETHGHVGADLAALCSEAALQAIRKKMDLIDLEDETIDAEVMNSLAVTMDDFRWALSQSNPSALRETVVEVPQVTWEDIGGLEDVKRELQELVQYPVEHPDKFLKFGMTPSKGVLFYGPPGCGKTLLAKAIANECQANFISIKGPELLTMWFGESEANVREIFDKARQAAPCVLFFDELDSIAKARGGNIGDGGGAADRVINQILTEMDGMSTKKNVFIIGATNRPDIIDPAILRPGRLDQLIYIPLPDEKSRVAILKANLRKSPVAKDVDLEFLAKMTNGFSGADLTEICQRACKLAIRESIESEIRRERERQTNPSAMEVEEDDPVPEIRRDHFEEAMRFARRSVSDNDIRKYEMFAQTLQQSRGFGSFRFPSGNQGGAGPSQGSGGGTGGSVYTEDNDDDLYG
For `CCOc1nc(OCC)nc(-n2cc(-c3ccccc3)nn2)n1`, the inhibition was 24.2% (active). Work on `CCC1C=C(c2ccccc2)C=CN=C1N(CC)CC` (centres undefined) yielded an inhibition of -5.24%. Work on `Cn1c(=NC(=O)c2ccc3c(c2)OCCO3)sc2cc(S(C)(=O)=O)ccc21` yielded an inhibition of -0.6%. Molecule `CC(C)Cn1c(N)c(C(=O)NCc2cccs2)c2nc3ccccc3nc21` has an inhibition of 4.74%. Work on `CCN1C(=O)/C(=c2\s/c(=C3\Sc4ccccc4N3C)c(=O)n2C)N(C)C1=S` yielded an inhibition of 2.09%. `Cc1cc(C)c(C#N)c(N2CCC(C(N)=O)CC2)n1` was tested, and the inhibition was 3.21%. `O=C(NCCc1ccccc1)Oc1ccc(Cl)cc1` was tested, and the inhibition was -1.73%. `Cc1cc2nc3c(=O)n(Cc4ccccc4)c(=O)[nH]c3nc2cc1N` gave an inhibition of 8%. For `CC(NCc1ccccc1OC1CCCC1)c1ccccc1` (centres undefined), the inhibition was 2.88%. With `Cc1nn(-c2ccccc2)c2c1C(c1ccc(F)cc1)C(C#N)=C(N)O2` (centres undefined) the inhibition was -4.19%. `Cc1ccc(C(O)P(=O)(OC(C)C)c2ccc(N(C)C)cc2)cc1` (centres undefined) was tested, and the inhibition was 0.27%. `O=C(/C=C/c1ccc(N2CCOCC2)cc1)c1ccccc1` showed an inhibition of 3.1%. `CS(=O)(=O)N1CCC(C(=O)N2CCN(c3ccccc3)CC2)CC1` gave an inhibition of 1.55%. `S=C(Cc1ccc(Cl)cc1)N1CCOCC1` showed an inhibition of -3.61%. For `Cc1cc(C(C)(C)C)cc(C)c1N`, the inhibition was 7.52%. With `NS(=O)(=O)c1ccc(NC(=O)COC(=O)c2c3c(nc4ccccc24)/C(=C\c2ccc4c(c2)OCO4)CCC3)cc1` the inhibition was -1.8%. Work on `C/C=N/N(c1ccccc1)c1ccccc1` yielded an inhibition of 0.39%. Molecule `COCC(C)OC(=O)c1c(N)n(CCCN2CCOCC2)c2nc3ccccc3nc12` (centres undefined) has an inhibition of 4.25%. With `CC1CCN(c2ccc([N+](=O)[O-])c(SCCO)c2)CC1` the inhibition was 7.8%. Work on `C/C(=N/NC(=S)Nc1ccccc1)c1ccc2c(c1)OCO2` yielded an inhibition of 2.26%. With `CN(C)c1ccc(/C=C/C(=O)c2ccc(C(C)(C)C)cc2)cc1[N+](=O)[O-]` the inhibition was 3.04%. In the case of `CCC(C)NC(=O)CSC1=Nc2ccccc2C2=NC(CCC(=O)NCc3ccco3)C(=O)N12` (centres undefined), the inhibition was 18.7% (active). `O=C(Nc1ccccc1Cl)c1ccc2nsnc2c1` gave an inhibition of 2.33%. `CN1CCN(c2ccc(S(=O)(=O)N3CCOCC3)cc2NC(=O)CCc2ccccc2)CC1` gave an inhibition of 4%. In the case of `CN(C)c1ccc(NC(=O)CSc2n[nH]c(-c3ccco3)n2)cc1`, the inhibition was -3.13%. For `COc1ccccc1C1C(C#N)=C(N)Oc2c1c(-c1ccccc1)nn2-c1ccccc1` (centres undefined), the inhibition was 27.6% (active). `CCOC(=O)c1cc2c(nc1NC(=S)Nc1ccccc1)CC(C)(CC)OC2` (centres undefined) gave an inhibition of -6.73%. Molecule `O=C1N=C(N2CCc3ccccc3C2)S/C1=C\c1ccc(O)cc1` has an inhibition of 0.81%. In the case of `O=C(c1cccc(S(=O)(=O)N2CCOCC2)c1)N1CCOCC1`, the inhibition was 0.28%. For `COC(=O)c1scc(C)c1NC(=O)CSc1ccc(Cl)cc1`, the inhibition was -1.74%. `Cc1no[n+]([O-])c1COc1ccccc1/C=C1\NC(=S)NC1=O` was tested, and the inhibition was 36% (active). In the case of `CN1CCC(=NNC(=O)c2ccc(N(Cc3ccc(Cl)cc3)S(C)(=O)=O)cc2)CC1`, the inhibition was -1.22%. With `Cc1ccc(NC2(C#N)C(=O)Nc3ccccc32)cc1` (centres undefined) the inhibition was 2.18%. For `Cc1ccc2c(c1)NCC(C(=O)NC1CCC(C)CC1)O2` (centres undefined), the inhibition was 18.4% (active). For `COc1ccc(Cl)cc1C(=O)NNC(=O)c1nc2nc(C)cc(C)n2n1`, the inhibition was 23.2% (active). Molecule `Cn1c(N)cc(-c2ccc(F)cc2)c(C#N)c1=O` has an inhibition of -2.35%. In the case of `COc1cc(C(F)(F)F)c(C(=O)N(C)c2ccc(Cl)cc2)cn1`, the inhibition was -1.66%. `O=C1N(c2ccc(Cl)cc2)C(c2ccc(Cl)cc2)N2CCCN12` (centres undefined) gave an inhibition of 4.79%. `C#CCN1C(=O)C(O)(CC(=O)c2cc(OC)ccc2OC)c2ccccc21` (centres undefined) gave an inhibition of 4.75%. `O=C(Nc1nnc(Cc2ccccc2)s1)c1cnccn1` showed an inhibition of 1.61%. `Cc1ccc(S(=O)(=O)CC(=O)Nc2c(C)n(C)n(-c3ccccc3)c2=O)cc1` was tested, and the inhibition was 0.73%. `COCC(C)NCc1cc(Br)ccc1OC` (centres undefined) showed an inhibition of 0.25%. `Nc1nc(SCC(=O)NN(c2ccccc2)c2ccccc2)n[nH]1` was tested, and the inhibition was -5.25%. `COc1ccccc1CNC(=O)Cn1c(=O)oc2cc(Cl)ccc21` showed an inhibition of -2.55%. In the case of `O=C(NCCc1ccccn1)c1cccnc1Oc1ccc(Cl)cc1`, the inhibition was -3.2%. `CC(C)Sc1nnc([C@H](Cc2ccccc2)NC(=O)OC(C)(C)C)o1` gave an inhibition of -6.35%. `COc1ccc2c(c1)C(=C(C#N)C#N)C(=O)N2CCc1ccccc1` was tested, and the inhibition was 20.6% (active). In the case of `COc1ccc(-c2cc(-c3ccc(N)cc3)nc(N)c2C#N)cc1OC`, the inhibition was 18.6% (active). With `COc1ccccc1-n1c(-c2cc(-c3ccco3)[nH]n2)n[nH]c1=S` the inhibition was 6.44%. For `C=CCn1c(N)c(C(=O)OCC(C)C)c2nc3ccccc3nc21`, the inhibition was 21.5% (active). In the case of `O=C(CSC1=Nc2ccccc2C2=NC(CC(=O)NCc3ccco3)C(=O)N12)NCc1ccco1` (centres undefined), the inhibition was 2.33%. `CCC1(CC)NC(=O)N(CC(=O)OCC(=O)NC(=O)c2ccccc2)C1=O` was tested, and the inhibition was -0.8%. With `O=C(/C=C/c1ccc(Cl)c([N+](=O)[O-])c1)c1ccc(O)cc1` the inhibition was 19.3% (active). `O=S(=O)(Cc1ccccc1)c1nc2ccccc2n1Cc1ccccn1` gave an inhibition of 2.46%. With `C=CCn1c(SCc2csc(C)n2)nc2scc(-c3ccc(C)o3)c2c1=O` the inhibition was 3.29%. For `Cc1cc(C)c2c(n1)nn1c(-n3ccnc3)cc(C)nc21`, the inhibition was 31.7% (active). `CCOC(=O)c1ccccc1C(=O)N1CCOCCOCCOCC1` showed an inhibition of -4.13%. In the case of `N#Cc1c(N2CCCCC2)nc(N)c2c(N)nc(SCC(=O)O)cc12`, the inhibition was 53.6% (active). In the case of `COc1cc(S(=O)(=O)N2CCOCC2)ccc1NC(=O)COc1ccc(N(C)S(=O)(=O)c2ccc(C)cc2)cc1`, the inhibition was 10.4%. `COc1ccccc1CNC(=O)COc1ccc(C)nc1[N+](=O)[O-]` gave an inhibition of 0.97%. With `CCSc1nc(-c2ccc(OC)cc2)cc(-c2ccc(OC)cc2)c1C#N` the inhibition was 0.73%. `CSc1ccccc1NC(=O)CN(C)CC(=O)Nc1cccc(Br)c1` was tested, and the inhibition was -6.18%. `COc1ccc(NC(=S)Nc2ccccc2Cl)cn1` was tested, and the inhibition was 2.95%. With `Cc1nn(Cc2ccccc2)c2c1C(c1ccccc1)C(C#N)=C(N)O2` (centres undefined) the inhibition was 10.6%. Molecule `Cc1cc(C(=O)NNC(=O)c2cccc(S(=O)(=O)N3CCOCC3)c2)c2ccccc2n1` has an inhibition of -3.18%. `CC1(C)CC(N2CCN(C(c3ccccc3)c3ccccc3)CC2)=CC(=[N+]2CCCCC2)C1` was tested, and the inhibition was -4.13%. With `C#CCOCCOCCOCCNc1nc(N2CCN(C(=O)C(Cc3ccc(O)cc3)n3cc(C(N)CC(C)C)nn3)CC2)nc(N2CCN(C(=O)C(Cc3ccc(O)cc3)n3cc(C(N)C(C)CC)nn3)CC2)n1` (centres undefined) the inhibition was 14.7% (active). `Cn1cccc1/C=N/NC(=O)CNc1cccc2ccccc12` gave an inhibition of 3.45%. Work on `Cn1sc(=O)c2cc(S(=O)(=O)NC3CC3)ccc21` yielded an inhibition of 13.5%. For `Fc1ccccc1/C=C1\CCCC2=C1Nc1ncnn1C2c1ccccc1F` (centres undefined), the inhibition was 3.82%. `COc1ccc(CCNC(=O)CCCCn2c(=O)[nH]c3ccccc3c2=O)cc1OC` was tested, and the inhibition was 4.64%. With `CC(CC(=O)Nc1ccccc1)n1ccnc1` (centres undefined) the inhibition was -4.72%. Molecule `CCN1CCc2nc(NC(=O)c3cc(F)c(F)cc3Cl)sc2C1` has an inhibition of 4.45%. Molecule `CN(CC(=O)NCCc1ccccc1)S(=O)(=O)c1cnc[nH]1` has an inhibition of -2.11%. Work on `COc1ccccc1NC(=O)c1cc(Cl)nc2ccccc12` yielded an inhibition of 5.78%. `N#CC1=C(N)Oc2[nH]c(=S)[nH]c(=O)c2C12C(=O)Nc1ccccc12` (centres undefined) was tested, and the inhibition was 20.7% (active). With `Cn1c(=O)c2c(-c3cccc(Br)c3)c(C#N)c(N)nc2n(C)c1=O` the inhibition was 0.09%. Work on `Cc1cc(C)c(NC(=O)CN2C(=O)NC(Cc3ccccc3)C2=O)c(C)c1` (centres undefined) yielded an inhibition of -0.65%. `Nc1ccccc1Sc1ccc(C(F)(F)F)cc1[N+](=O)[O-]` gave an inhibition of -3.21%. `CC(Sc1cccc[n+]1[O-])C(=O)Nc1cccc(S(=O)(=O)N2CCOCC2)c1` (centres undefined) was tested, and the inhibition was 4.59%. With `CCOC(=O)CN1CCC(c2ccccc2)CC1` the inhibition was -3.38%. `CC(=O)Nc1ccc(S(=O)(=O)Nc2ccc(-c3ccc4nnc(C)n4n3)cc2)cc1` gave an inhibition of 0.45%. In the case of `CCN(CC)CCNC(=O)CCCCCn1c(=O)[nH]c2cc(C(=O)OC)ccc2c1=O`, the inhibition was 15% (active). For `O=C(/C=C/c1ccc(Cl)c([N+](=O)[O-])c1)c1cccnc1`, the inhibition was -0.11%. With `O=C(Nc1nnc(CCN2CCCCC2)s1)c1cccc(Cl)c1` the inhibition was 2.22%. For `CN1C(=O)/C(=C\c2cc(Br)cs2)c2ccccc21`, the inhibition was 7.61%. In the case of `O=C(c1[nH]ncc1-c1ccc(Cl)cc1)C1CO1` (centres undefined), the inhibition was 18.1% (active). `CC(Oc1ccccc1F)C(=O)NN` (centres undefined) showed an inhibition of -4.14%. `O=C(CC1N=C2c3ccccc3N=C(SCc3ccccc3Cl)N2C1=O)NCc1ccco1` (centres undefined) showed an inhibition of 2.64%.
